Most compounds without a hit are left out; they make up all but 19% or so of the library.
DT40 TDP1 no CPT – qHTS for Inhibitors of human tyrosyl-DNA phosphodiesterase 1 (TDP1): qHTS in cells in absence of CPT | DT40 Tdp1-/- hTDP1 cells, no CPT, ATP luminescence, 48 h | Potency, µM (doses to about 46.2 µM), actives largely listed as inhibitors | actives 15% (n = 420,000) | AID 686978, 2013; also: nearly all actives have a fitted effect of over 55% in size
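DT40 Tdp1-/-;hTDP1 cells, no CPT (DMSO vehicle only), 400 cells/well; compounds pin-transferred; ≥48 hr, 37 °C; CellTiter-Glo 30 min RT dark, luminescence read.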
ELG1 DNA repair – inhibitors of ELG1-dependent DNA repair in HEK293T cells; HEK293T ELG1-luciferase reporter, luminescence, 16 h; DNA damage induced by 5-fluorouridine; Potency, µM (highest dose often 46.1 µM), usual class: inhibitors; actives 2.3% (n = 330,000); AID 504467; also: nearly all actives have a fitted effect of over 55% in size
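5-Fluorouridine DNA damage + compound/DMSO, 2,000 cells/well, 16 h, 37 °C/5% CO2. ONE-Glo, 30 min RT, luminescence. Readout = decrease in reporter signal.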
DT40 TDP1 CPT – DT40-hTDP1 cell growth loss with CPT. chicken DT40 Tdp1-/-;hTDP1 cells + 20 nM CPT, ATP luminescence, 48 h. Potency, µM (top dose mostly 46.2 µM), actives largely listed as inhibitors. actives 12% (n = 420,000); also: nearly all actives have a fitted effect of over 55% in size
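Cell growth measured by CellTiter-Glo luminescence after a minimum 48 h, 37 C compound exposure with 20 nM CPT in Tdp1-knockout DT40 cells stably expressing hTDP1, seeded 400/well; qHTS titration format.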
IL-1B inflam inh – inhibitors of inflammasome signaling (IL-1 beta secretion); THP-1 LPS/ATP IL-1B secretion, AlphaLISA, 16 h; stronger effect = lower value; activity change, % at 57.5 µM; actives 4.7% (n = 360,000); AID 743279; in the data active = activity change below about -50%; inconclusive = mostly about -30% to -49%
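THP-1 cells pretreated 1 hr with compounds (up to 57.5 uM final), then stimulated with LPS (250 ng/mL final) plus ATP (1.25 mM final); secreted IL-1B measured by AlphaLISA after 16 hr, decreased signal indicating inhibition.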
HT1080-NT tox – kills 2HG-producing HT-1080-NT fibrosarcoma cells. Potency, µM (series often up to 46.1 µM), usual class: cytotoxic. actives 1.6% (n = 360,000). HT-1080-NT fibrosarcoma viability, CellTiter-Glo ATP luminescence, 48 h. AID 686970;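 also: NT is the 2HG producing partner of a matched IDH1 knockdown line; nearly all actives have a fitted effect of over 55% in size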
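Luminescent CellTiter-Glo readout after 48 hours of compound exposure at 37 degrees C defined viability of HT-1080-NT cells. Activity was normalized to DMSO wells and cell-free media wells; concentration-response curves were fitted and assigned curve classes.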
HT1080 IDH1KD tx – kills HT-1080 cells with IDH1 knockdown | HT-1080 IDH1 knockdown viability, ATP luminescence, 48 h | Potency, µM (doses to about 46.1 µM), usual class: cytotoxic | actives 2% (n = 360,000)
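Knockdown cells (IDH1KD HT-1080) received compounds 2 h after plating at 750 cells/well and were kept 48 h at 37 °C in 5% FBS RPMI. A CellTiter-Glo luminescence read gave % activity for curve fitting.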
Numbers stand for hits; . = inactive; ? = inconclusive; / = not tested or not shown; [ ] = another dose, or the depositor's remark. Unless noted, calls follow the shape of the dose curve; as a rule, active = well fitted curve in the direction sought with a large enough effect; inconclusive = small, poorly fitted or top-dose-only effect, or another doubt; inactive = no such curve, though single readings can be large; an effect the other way counts as inactive or inconclusive.

SMILES | DT40 TDP1 no CPT | ELG1 DNA repair | DT40 TDP1 CPT | IL-1B inflam inh | HT1080-NT tox | HT1080 IDH1KD tx
C/C(=N\Nc1ccccn1)c1ccc2c(c1)OCO2 | ? | ? | 18µM | . | . | .
O=C(Nc1ccccc1C(=O)OCc1cc(=O)n2nc(C3CC3)sc2n1)c1cccc(F)c1 | . | / | . | / | / | /
Cc1c[nH]c(=O)n(CCCN2CCN(c3ccccc3OCC(F)(F)F)CC2)c1=O | ? | / | . | / | / | /
Cc1ccc(-c2cc(C(=O)N/N=C/c3cccnc3)c3ccccc3n2)cc1C | 8.2µM | / | 8.2µM | . | ? | ?
O=C(Nc1cccc(-c2nc3ccccc3[nH]2)c1)c1c(F)cccc1F | 10µM | / | 15µM | / | / | /
COc1cccc(CN2CCOc3ccc(CN4C[C@@H](C)O[C@@H](C)C4)cc3C2)c1OC | . | / | . | / | / | /
Cc1ccc(C)c(N2C(=O)N(Cc3ccccc3C)c3ccccc3S2(=O)=O)c1 | 29µM | / | 18µM | / | / | /
CCc1nc2ccc(C(=O)Nc3cccc(OC)c3)cn2c1N(CC)CCOC | 18µM | / | 13µM | . | . | .
Cc1ccc(C)c(NC(=O)Cn2c(=O)n(Cc3ccc4c(c3)OCO4)c(=O)c3ccccc32)c1 | . | / | ? | / | / | /
COc1cc(-c2nc(-c3ccccc3)c(-c3ccc(F)cc3)[nH]2)cc2c1OCO2 | ? | ? | ? | . | . | .
CCOC(=O)C1=C(c2ccccc2)NC(SCC(=O)Nc2ccc(C)cc2)=C(C#N)C1c1ccco1 (stereo unspecified) | ? | / | ? | . | ? | ?
CCCOC(=O)c1cccc(Nc2nc(-c3cccnc3)nc3ccccc23)c1 | 3.26µM | 13µM | 9.2µM | -98.0 | 25.9µM | ?
Cc1ccc(C)c(OCC(=O)Nc2ccc(S(=O)(=O)Nc3onc(C)c3C)cc2)c1C | . | / | . | / | / | /
O=C(O)/C=C/c1ccc2noc(-c3ccccc3)c2c1 | ? | ? | 14.6µM | . | . | .
COc1ccc(C(=O)Oc2c(CN3CCOCC3)cc(Cl)c3cccnc23)cc1 | 5.8µM | ? | 8.2µM | . | 21µM | ?
Nc1c2c(nn1-c1ccc(F)cc1)CSC2 | . | . | . | . | . | .
Cc1cc(SCn2nnc3ccccc3c2=O)nc2ccccc12 | . | ? | . | . | . | .
COc1ccc(-c2cc(C(=O)NCc3ccc(F)cc3)no2)cc1 | . | / | . | / | / | /
Cc1ccc(N2C(=O)C3C4C=CC(CC4)C3C2=O)c([N+](=O)[O-])c1 (stereo unspecified) | . | . | . | . | . | .
N#Cc1c(N)n(CCOC(=O)c2cccc([N+](=O)[O-])c2)c2nc3ccccc3nc12 | 10µM | . | . | . | . | .
CCN(C(=O)C1CCN(S(=O)(=O)c2ccc3c(c2)CCCN3C(=O)C2CCC2)CC1)c1cccc(C)c1 | 18.4µM | / | 16.4µM | / | / | /
CC(=O)c1ccc(N2CCN(C(=O)c3cn(Cc4ccccc4)nc3-c3cccnc3)CC2)c(F)c1 | 23µM | . | ? | . | . | ?
CN(/N=C/c1c[nH]c2ccccc12)c1cnn(-c2ccc(F)c(Cl)c2)c(=O)c1Cl | 26µM | . | 26µM | . | . | .
C/C(=N\Nc1nc2ccccc2[nH]1)c1cc2ccccc2o1 | 18µM | ? | ? | -95 | ? | ?
Cn1cnc([N+](=O)[O-])c1Sc1ccc(Br)cc1 | ? | . | ? | ? | . | .
SMILES | DT40 TDP1 no CPT | ELG1 DNA repair | DT40 TDP1 CPT | IL-1B inflam inh | HT1080-NT tox | HT1080 IDH1KD tx
O=C(c1cnccn1)N1CCC2(CCN(Cc3nccs3)CC2)CC1 | . | / | . | / | / | /
Cc1ccc(CSc2nnc(SCC(=O)N/N=C/c3c[nH]c4ccccc34)s2)cc1 | ? | ? | ? | . | 21µM | 23µM
COc1ccc(NC(=O)CN(C)C2=NS(=O)(=O)c3ccccc32)cc1Cl | . | . | . | . | . | .
COc1cccc(/C=C2\N=C(C3CCCCC3)OC2=O)c1OC | . | . | . | . | . | .
Cc1ccc(NC(=O)COC(=O)/C=C/c2c(C)nn(-c3ccc(F)cc3)c2Cl)cc1F | . | . | . | . | . | .
O=[N+]([O-])c1ccc(Cl)c2c1C1C=CCC1C(c1ccccn1)N2 (stereo unspecified) | ? | . | 18.4µM | . | . | .
CCN(CC)S(=O)(=O)c1ccc(C)c(NC(=O)CSc2nc3ccccc3[nH]2)c1 | 23µM | ? | ? | . | . | .
C(=C\c1ccccc1)/C=N/Nc1nc(N2CCCCC2)nc(N2CCCCC2)n1 | 11.6µM | . | 11.6µM | . | . | .
Cc1[nH]c2ccccc2c1CN1CCN(c2ccccn2)CC1 | 5.17µM | . | 2.31µM | / | . | .
